The supplement of paper PMC3545927
The list shows a part of the results. The hit rate among all sequences tested is not known here.

Target: furin, P09958
Assay: furin cleavage Z-score vs untreated control; higher = more cleavage, active = 3.5 or more, inactive = 1 or less, 8 variable residues between constant flanks
Outline: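 To give the cleavage Z-score, log read counts were set against furin-free reactions, lowess-adjusted and scaled by median absolute deviation. These counts came from PCR adapter-tagged, sequenced DNA released when purified furin cut 8-mer peptides fused to a cDNA oligonucleotide and held on magnetic beads by their N-terminus. Digests were 0.01 ml, 1:10 enzyme:substrate, in 50 mM HEPES pH 7.5 with CaCl2 and NaCl, for 7.5, 15 or 30 min.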

Chain of furin, P09958 (P09958 whole entry): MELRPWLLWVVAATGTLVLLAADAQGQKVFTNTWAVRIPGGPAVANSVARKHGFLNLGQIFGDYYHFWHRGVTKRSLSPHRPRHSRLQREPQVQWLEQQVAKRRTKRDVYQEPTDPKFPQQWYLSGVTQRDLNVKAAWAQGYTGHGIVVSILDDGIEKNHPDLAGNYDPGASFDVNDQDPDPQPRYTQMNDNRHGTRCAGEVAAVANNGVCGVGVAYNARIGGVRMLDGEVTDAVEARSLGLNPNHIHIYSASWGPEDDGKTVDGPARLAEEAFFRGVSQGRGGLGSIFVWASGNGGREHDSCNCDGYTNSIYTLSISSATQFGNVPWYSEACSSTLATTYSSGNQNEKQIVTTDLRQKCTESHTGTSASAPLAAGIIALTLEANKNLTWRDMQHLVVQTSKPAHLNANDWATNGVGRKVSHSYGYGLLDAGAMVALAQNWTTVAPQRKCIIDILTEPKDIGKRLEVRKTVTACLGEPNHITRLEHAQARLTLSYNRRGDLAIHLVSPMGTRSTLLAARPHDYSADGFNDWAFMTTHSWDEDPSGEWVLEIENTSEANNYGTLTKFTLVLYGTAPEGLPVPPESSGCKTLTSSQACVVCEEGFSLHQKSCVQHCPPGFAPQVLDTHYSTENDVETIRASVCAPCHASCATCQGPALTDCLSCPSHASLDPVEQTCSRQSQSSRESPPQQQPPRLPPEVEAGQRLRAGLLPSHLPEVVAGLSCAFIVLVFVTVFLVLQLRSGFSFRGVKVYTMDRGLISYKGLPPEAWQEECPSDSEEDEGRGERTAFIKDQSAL

Sequence	furin cleavage Z-score (7.5 min)	furin cleavage Z-score (15 min)	furin cleavage Z-score (30 min)
CAEVPCHRTSAGNASASA [HC2398]	0.843 (inactive)	-0.111 (inactive)	1.35
CARYDRQKRRAGNASASA [FS-866]	5.33 (active)	8.92 (active)	8.14 (active)
CAQRDRQKRRAGNASASA [FS-558]	8.63 (active)	9.96 (active)	8.51 (active)
CAWRRRQKRRAGNASASA [FS-898]	11.1 (active)	12.6 (active)	10.1 (active)
CAVLIDILAGAGNASASA [HC1084]	-1.68 (inactive)	-0.0246 (inactive)	-1.35 (inactive)
CALDLPPIIQAGNASASA [HC1599]	0.239 (inactive)	-0.216 (inactive)	-0.33 (inactive)
CATTVCSGSWAGNASASA [HC1870]	-0.934 (inactive)	-0.656 (inactive)	-0.569 (inactive)
CATTICSGSWAGNASASA [HC1864]	-0.759 (inactive)	-0.615 (inactive)	-0.31 (inactive)
CATTPCQGSWAGNASASA [HC79]	-0.663 (inactive)	0.917 (inactive)	-0.281 (inactive)
CAMECCSQHLAGNASASA [HC1720]	0.573 (inactive)	0.0768 (inactive)	0.728 (inactive)
CARRPRHAEQAGNASASA [FS-2781]	4.69 (active)	5.7 (active)	4 (active)
CARSRRLAEQAGNASASA [FS-1933]	0.188 (inactive)	2.91	3.14
CARRPRLSDRAGNASASA [FS-3059]	-0.769 (inactive)	-0.45 (inactive)	-0.545 (inactive)
CARRPRGTMQAGNASASA [FS-1920]	4.44 (active)	4.25 (active)	6.42 (active)
CARRPRDDDSAGNASASA [FS-3057]	-0.221 (inactive)	-0.299 (inactive)	-1.38 (inactive)
CAEEMEECSQAGNASASA [HC1792]	0.0451 (inactive)	-0.543 (inactive)	-0.411 (inactive)
CASTKVPAAYAGNASASA [HC779]	-0.328 (inactive)	-0.544 (inactive)	0.327 (inactive)
CAPGALVVGVAGNASASA [HC1105]	-0.0947 (inactive)	0.679 (inactive)	-0.0726 (inactive)
CARKARFIHDAGNASASA [FS-2421]	2.71	4.77 (active)	7.1 (active)
CADSTVTESDAGNASASA [HC1483]	-0.354 (inactive)	0.495 (inactive)	0.157 (inactive)
CARKAREVCDAGNASASA [FS-1900]	5.27 (active)	5.4 (active)	4.27 (active)
CARKYREVFCAGNASASA [FS-2041]	0.9 (inactive)	2.75	2.7

Sequence	furin cleavage Z-score (7.5 min)	furin cleavage Z-score (15 min)	furin cleavage Z-score (30 min)
CARKYRSNKGAGNASASA [FS-2703]	0.0213 (inactive)	0.138 (inactive)	1.58
CARKARFGSEAGNASASA [FS-2958]	0.624 (inactive)	0.0236 (inactive)	1.04
CARKYRSHHDAGNASASA [FS-2428]	1.45	4.06 (active)	3.48
CARKYRFHGGAGNASASA [FS-1734]	0.847 (inactive)	-1.27 (inactive)	-0.103 (inactive)
CASTPCSADLAGNASASA [HC2551]	1.45	0.00667 (inactive)	2.02
CANYTFALWRAGNASASA [HC1199]	-0.0905 (inactive)	-0.132 (inactive)	1.34
CAAGVDAETHAGNASASA [HC350]	-0.719 (inactive)	-1.77 (inactive)	-1.18 (inactive)
CAEVKTSTWVAGNASASA [HC2194]	0.637 (inactive)	-0.239 (inactive)	-1.95 (inactive)
CAKDSRLSRDAGNASASA [FS-1017]	-0.904 (inactive)	0.551 (inactive)	0.282 (inactive)
CADIPRYKRMAGNASASA [FS-1189]	6.09 (active)	5.32 (active)	5.91 (active)
CATLSRKKRAAGNASASA [FS-567]	9.09 (active)	8.88 (active)	6.75 (active)
CAVKARIKRMAGNASASA [FS-310]	8.88 (active)	10.6 (active)	7.99 (active)
CANNSREKKAAGNASASA [FS-1378]	-0.625 (inactive)	-0.493 (inactive)	-0.698 (inactive)
CAMKARPEKSAGNASASA [FS-1139]	0.00638 (inactive)	-0.792 (inactive)	-2.08 (inactive)
CATLSRKSRDAGNASASA [FS-1173]	10.1 (active)	11.3 (active)	6.95 (active)
CAVKAAASKVAGNASASA [HC1406]	-0.468 (inactive)	1.05	-0.785 (inactive)
CAKLEVVTSTAGNASASA [HC2274]	0.95 (inactive)	0.175 (inactive)	-1.42 (inactive)
CATNRRKKRAAGNASASA [FS-1174]	8.44 (active)	7.81 (active)	8.15 (active)
CAIISKKKRMAGNASASA [FS-908]	0.592 (inactive)	-0.299 (inactive)	1.14
CATNRRPQDVAGNASASA [HC168]	-1.65 (inactive)	-1.52 (inactive)	0.59 (inactive)
CAVISRKKRMAGNASASA [FS-888]	8.47 (active)	11.4 (active)	8.35 (active)
CAGHITGHRMAGNASASA [HC316]	0.56 (inactive)	-0.81 (inactive)	-0.0561 (inactive)
